PubChem BioAssay AID1159580 (chemical genetic matrix, 2015)
Out of some 5,500 compounds screened, about 2,000 (36%) were called active. About 18% were inconclusive and are not listed. Cut-off read from the data, not from the text of the source: active = normalized growth mostly below about 0.91 (no sharp cut-off); inconclusive = no clear call, values can overlap the other calls; inactive = mostly above about 0.92. The list shows a part of the results.

Assay: chemical genetic growth profiling, strain panel (AID 1159580);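 note: tested at 20 µM; growth read once vehicle control cultures reached saturation at 30 °C; 1 = growth at the plate median or of vehicle wells; lower values mean less growth of the strain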
Details: growth OD

Measured: normalized growth

C=CCc1ccc2c(c1)OCO2
inactive: S. cerevisiae deletion strains, locus YJR043C, strain POL32, active compounds read low 1.02 | S. cerevisiae deletion strains, locus YJR066W, strain TOR1, active compounds read low 0.928 | S. cerevisiae deletion strains, locus YJR075W, strain HOC1, active compounds read low 1.03 | S. cerevisiae deletion strains, locus YKL009W, strain mrt4, active compounds read low 0.979 | S. cerevisiae deletion strains, locus YKL068W, active compounds read low 0.987 | S. cerevisiae deletion strains, locus YKL085W, strain MDH1 (second series), active compounds read low 1.01 | S. cerevisiae deletion strains, locus YKL085W, strain MDH1, active compounds read low 1.01 | S. cerevisiae deletion strains, locus YKL160W, strain elf1, active compounds read low 0.994 | S. cerevisiae deletion strains, locus YKL190W, strain CNB1, active compounds read low 1.01 | S. cerevisiae deletion strains, locus YKR001C, strain vps1, active compounds read low 0.965 | S. cerevisiae deletion strains, locus YKR026C, strain gcn3, active compounds read low 1.03 | S. cerevisiae deletion strains, locus YKR091W, strain srl3, active compounds read low 1.02 | S. cerevisiae deletion strains, locus YLL001W, strain dnm1, active compounds read low 1.05 | S. cerevisiae deletion strains, locus YLL026W, active compounds read low 1.01 | S. cerevisiae deletion strains, locus YLL041C, strain sdh2, active compounds read low 1.02 | S. cerevisiae deletion strains, locus YLR027C, strain aat2, active compounds read low 1 | S. cerevisiae deletion strains, locus YLR039C, strain RIC1, active compounds read low 0.891 | S. cerevisiae deletion strains, locus YLR058C, strain SHM2, active compounds read low 1.01 | S. cerevisiae deletion strains, locus YLR102C, strain apc9, active compounds read low 0.993 | S. cerevisiae deletion strains, locus YLR113W, strain HOG1, active compounds read low 1.03 | S. cerevisiae deletion strains, locus YLR221C, strain rsa3, active compounds read low 1.06 | S. cerevisiae deletion strains, locus YLR258W, strain gsy2, active compounds read low 1.02 | S. cerevisiae deletion strains, locus YLR262C, strain YPT6 (second series), active compounds read low 1.03 | S. cerevisiae deletion strains, locus YLR262C, strain YPT6, active compounds read low 0.909 | S. cerevisiae deletion strains, locus YLR268W, strain sec22, active compounds read low 0.987 | S. cerevisiae deletion strains, locus YLR320W, strain mms22, active compounds read low 1.04 | S. cerevisiae deletion strains, locus YLR330W, strain CHS5, active compounds read low 1 | S. cerevisiae deletion strains, locus YLR342W, strain FKS1 (second series), active compounds read low 1.01 | S. cerevisiae deletion strains, locus YLR342W, strain FKS1, active compounds read low 1.02 | S. cerevisiae deletion strains, locus YLR357W, strain rsc2, active compounds read low 1.13 | S. cerevisiae deletion strains, locus YLR370C, strain arc18, active compounds read low 1.04 | S. cerevisiae deletion strains, locus YLR371W, strain rom2, active compounds read low 0.984 | S. cerevisiae deletion strains, locus YLR384C, strain iki3, active compounds read low 1.03 | S. cerevisiae deletion strains, locus YLR418C, strain cdc73, active compounds read low 1.01 | S. cerevisiae deletion strains, locus YML016C, strain PPZ1, active compounds read low 1.01 | S. cerevisiae deletion strains, locus YML032C, strain rad52, active compounds read low 0.996 | S. cerevisiae deletion strains, locus YML120C, strain ndi1, active compounds read low 1.05 | S. cerevisiae deletion strains, locus YML124C, strain tub3, active compounds read low 0.995 | S. cerevisiae deletion strains, locus YMR058W, strain fet3, active compounds read low 1.04 | S. cerevisiae deletion strains, locus YMR078C, strain ctf18, active compounds read low 0.985 | S. cerevisiae deletion strains, locus YMR125W, strain sto1, active compounds read low 1.08 | S. cerevisiae deletion strains, locus YMR129W, active compounds read low 1.03 | S. cerevisiae deletion strains, locus YMR205C, strain PFK2, active compounds read low 1 | S. cerevisiae deletion strains, locus YMR223W, strain ubp8, active compounds read low 1 | S. cerevisiae deletion strains, locus YMR231W, strain pep5, active compounds read low 1.02 | S. cerevisiae deletion strains, locus YMR263W, strain SAP30, active compounds read low 1 | S. cerevisiae deletion strains, locus YMR307W, strain GAS1, active compounds read low 0.995 | S. cerevisiae deletion strains, locus YNL067W, strain RPL9B, active compounds read low 0.998 | S. cerevisiae deletion strains, locus YNL071W, strain lat1, active compounds read low 1.03 | S. cerevisiae deletion strains, locus YNL183C, strain NPR1, active compounds read low 0.97 | S. cerevisiae deletion strains, locus YNL209W, strain ssb2, active compounds read low 1.02 | S. cerevisiae deletion strains, locus YNL233W, strain BNI4, active compounds read low 1 | S. cerevisiae deletion strains, locus YNL248C, strain rpa49, active compounds read low 1.04 | S. cerevisiae deletion strains, locus YNL250W, strain rad50, active compounds read low 1.01 | S. cerevisiae deletion strains, locus YNL271C, strain bni1, active compounds read low 0.978 | S. cerevisiae deletion strains, locus YNL298W, strain CLA4, active compounds read low 0.995 | S. cerevisiae deletion strains, locus YNL307C, strain MCK1, active compounds read low 0.989 | S. cerevisiae deletion strains, locus YNL322C, strain KRE1 (second series), active compounds read low 1.02 | S. cerevisiae deletion strains, locus YNR049C, strain mso1, active compounds read low 1.02 | S. cerevisiae deletion strains, locus YNR052C, strain pop2, active compounds read low 0.997 | S. cerevisiae deletion strains, locus YOL012C, strain htz1 0.985 | S. cerevisiae deletion strains, locus YOL147C, strain pex11, active compounds read low 0.987 | S. cerevisiae deletion strains, locus YOR001W, strain rrp6, active compounds read low 1 | S. cerevisiae deletion strains, locus YOR061W, strain CKA2, active compounds read low 1.01 | S. cerevisiae deletion strains, locus YOR069W, strain VPS5, active compounds read low 1.01 | S. cerevisiae deletion strains, locus YOR070C, strain gyp1, active compounds read low 1.01 | S. cerevisiae deletion strains, locus YOR080W, strain dia2, active compounds read low 1.03 | S. cerevisiae deletion strains, locus YOR083W, strain WHI5, active compounds read low 1 | S. cerevisiae deletion strains, locus YOR106W, strain vam3, active compounds read low 1.04 | S. cerevisiae deletion strains, locus YOR136W, strain idh2, active compounds read low 0.987 | S. cerevisiae deletion strains, locus YOR144C, strain elg1, active compounds read low 0.988 | S. cerevisiae deletion strains, locus YOR184W, strain ser1, active compounds read low 0.99 | S. cerevisiae deletion strains, locus YOR231W, strain MKK1, active compounds read low 0.99 | S. cerevisiae deletion strains, locus YOR265W, strain rbl2, active compounds read low 1.01 | S. cerevisiae deletion strains, locus YOR270C, strain vph1, active compounds read low 1.07 | S. cerevisiae deletion strains, locus YOR290C, strain snf2, active compounds read low 1.07 | S. cerevisiae deletion strains, locus YOR316C, strain cot1, active compounds read low 0.99 | S. cerevisiae deletion strains, locus YPL051W, strain arl3, active compounds read low 1 | S. cerevisiae deletion strains, locus YPL078C, strain atp4, active compounds read low 1.01 | S. cerevisiae deletion strains, locus YPL106C, strain sse1, active compounds read low 1.03 | S. cerevisiae deletion strains, locus YPL240C, strain hsp82, active compounds read low 1.02 | S. cerevisiae deletion strains, locus YPL256C, strain CLN2, active compounds read low 0.966 | S. cerevisiae deletion strains, locus YPR119W, strain clb2, active compounds read low 0.982 | S. cerevisiae deletion strains, locus YPR141C, strain kar3, active compounds read low 0.976 | S. cerevisiae deletion strains, locus YPR163C, strain tif3, active compounds read low 0.989 | S. cerevisiae deletion strains, locus YPR167C, strain met16, active compounds read low 0.991 | S. cerevisiae deletion strains, strain wtn01, active compounds read low 1.01 | S. cerevisiae strains, strain wild type, active compounds read low 1.01
